Our source for the Potency values is PubChem BioAssay (NCATS).

Inconclusive results are not listed. Entries that show only a call come without a potency. The source made the active and inactive calls. Calls follow the shape of the dose curve; as a rule, active = well fitted inhibition curve with a large enough effect; inconclusive = small, poorly fitted or top-dose-only effect; inactive = no such curve, though single readings can be large or run the other way.

The subject of experiment [1] is Zika virus NS2B-NS3 protease (unlinked complex). The experiment can be described thus: Primary screen GU Rhodamine qHTS for Zika virus inhibitors: Unlinked NS2B-NS3 protease assay (AID 1347159). Also: nearly all actives have a fitted effect of over 60% in size. The note with it: Recombinant ZIKV NS2B-NS3 protease, Rhodamine110 substrate fluorescence; series mostly up to 107 µM. The method in brief: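 Buffer 10 mM Tris-HCl pH 8.0, 0.01% Tween 20. Unlinked protease 25 nM; compound preincubation 15 min, RT, protected from light. Substrate Rhod110, 1.5 microM; ~15% conversion in 15 min.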

Experiment [2] deals with Zika virus NS2B-NS3 protease (linked construct). Put plainly: Primary screen NINDS Rhodamine qHTS for Zika virus inhibitors (AID 1347160). Also: nearly all actives have a fitted effect of over 55% in size. The following applies: purified NS2B-NS3 protease, Rhodamine110 substrate fluorescence; series mostly up to 57.1 µM. The method in brief:
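Aprotinin served as in-plate control. Conditions: 25 nM linked NS2B-NS3, pH 8.0 Tris buffer, titrated compounds, 15 min preincubation and 15 min reaction with 1.5 microM Rhod110 substrate at room temperature.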

On to `CCCCCCOC(=O)/N=C(\N)c1ccc(NCc2nc3cc(C(=O)N(CCC(=O)OCC)c4ccccn4)ccc3n2C)cc1`, for which the Potency result in experiment [1] and in experiment [2] was “inactive” throughout.

On to `O=C(NO)c1cnc(N2CCN(S(=O)(=O)c3ccc4ccccc4c3)CC2)nc1`, for which the Potency result in experiment [1] and in experiment [2] was “inactive” in each case.

Turning to `C=C1C(=O)O[C@@H]2C=C(COC(C)=O)CC/C=C(\CO)CC[C@@H]12`, the Potency entry in experiment [1] and in experiment [2] was “inactive” each time.

Regarding `CC1(NC(=O)c2ccc(C#Cc3cccc(F)c3)cn2)COC1`, the Potency entry in experiment [1] and in experiment [2] was “inactive” each time.

Consider `CC(=O)NC(C)c1cnc(-c2cnc(Oc3ccc(OC(C)C)cc3)s2)s1` (stereo unspecified), for which the Potency result in experiment [1] and in experiment [2] was “inactive” throughout.

On to `Cc1cc(C(=O)Cn2cc(C#N)ccc2=O)c(C)n1Cc1ccccc1`, for which the Potency entry in experiment [1] and in experiment [2] was “inactive” each time.

With `CC1CCCC[C@H]2C(=O)C=C[C@H](O)[C@@H]2CC(=O)O1` (stereo partly specified), the Potency entry in experiment [1] and in experiment [2] was “inactive” each time.

On to `COc1cc2c(Nc3cc(F)c(Cl)c(Cl)c3)ncnc2cc1OCC1CCCN(C)CCC1`, for which the Potency entry in experiment [1] and in experiment [2] was “inactive” throughout.

In the case of `C=C1C(=O)O[C@H]2C[C@@H](C)[C@@H]3CCC(=O)[C@@]3(C)C[C@H]12`, the Potency result in experiment [1] and in experiment [2] was “inactive” each time.

`CC1(CO)CC(O)[C@]2(C(=O)O)CCC34CC3(C=CC3[C@]5(C)C(CC[C@]34C)C(C)(CO)[C@@H](O)[C@H](O)[C@@H]5O)C2C1` (stereo partly specified): the Potency result in experiment [1] and in experiment [2] was “inactive” in each case.

For `C=C(C)C(=O)OC1CC2(C)OC(=CC2=O)C(=C)CC2OC(=O)C(=C)C12` (stereo unspecified), the Potency entry in experiment [1] and in experiment [2] was “inactive” throughout.

`C/C(=C\CO[C@@H]1O[C@H](CO[C@H]2OC[C@](O)(CO)[C@H]2O)[C@@H](O)[C@H](O)[C@H]1O)C(C)(C)O`: the Potency entry in experiment [1] and in experiment [2] was “inactive” throughout.

On to `CCN(c1cc(-c2ccc(CN3CCOCC3)cc2)cc(C(=O)NCc2c(C)cc(C)[nH]c2=O)c1C)C1CCOCC1`, for which the Potency result in experiment [1] and in experiment [2] was “inactive” in each case.
